Assay outcomes as filed in PubChem.
Pf growth 96h – inhibits malaria parasite growth, 96 h. Potency, µM (top dose mostly 28.7 µM), usual class: inhibitors. P. falciparum luciferase reporter growth, 96 h. AID 504834. 320,000 tested, 6.9% active
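Erythrocytes infected with luciferase-expressing P. falciparum were dispensed at 2% hematocrit and 0.05% parasitemia (final), then incubated with compounds 96 hours at 37 C in 5% CO2. Luminescence after detection reagent addition reported growth.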
Sm TGR inh – S. mansoni TGR enzyme inhibition; purified TGR, DTNB reduction, TNB absorbance 405 nm; Potency, µM (top dose mostly 114 µM), most hits filed as inhibitors; 360,000 tested, 3% active; note: nearly all actives have a fitted effect of over 60% in size
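First, TGR (20 nM dispensed) and NADPH were mixed with compound. Second, a 15 min room-temperature incubation followed. Third, further NADPH and then DTNB were added to start the reaction. Finally, TNB absorbance was monitored kinetically.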
HCMV inh – inhibitors of human cytomegalovirus; HFF cells, HCMV-luciferase reporter, 72 h; active compounds read low; activity change, negative = inhibition, % at 57.5 µM; 410,000 tested, 4.5% active; AID 1259415; in the data active = activity change below about -60%; inconclusive = no clear call, values can overlap the other calls; inactive = above about -39%
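HFF cells seeded 16 h at 37C, treated with compounds, infected with luciferase-reporter HCMV at MOI 1 PFU/cell; luciferase read at 72 h post infection, normalized to buffer-only and Salinomycin controls.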
Pf growth 48h – inhibits P. falciparum growth in the first generation, 48 h; AID 504832; 310,000 tested, 5.9% active; P. falciparum luciferase growth in erythrocytes, 48 h; Potency, µM (doses to about 28.7 µM), actives largely listed as inhibitors
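A one-generation exposure of luciferase-tagged malaria parasites in RPMI 1640/Albumax erythrocyte culture, 37 C and 5% CO2. Inhibition is inferred from decreased luminescence after adding detection reagent.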
SARS PLP yeast – SARS-CoV PLP inhibition in yeast. 330,000 tested, 0.19% active. AID 485353. Potency, µM (titrated, usually from 32.9 µM), hits mostly activators. S. cerevisiae expressing SARS-CoV PLpro, growth rescue; calls by dose curve; note: nearly all actives have a fitted effect of over 55% in size
HCV inhibitor – inhibitors of hepatitis C virus infection; Potency, µM (doses to about 41.8 µM), actives largely listed as inhibitors; Huh7.5.1 HCVcc-Cre infection, luciferase reporter, 44 h; 340,000 tested, 3.4% active
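Cells seeded at 1,000/well and cultured 4 h, then compounds added followed by HCVcc-Cre virus (~0.5 moi). After 44 h further culture, luciferase substrate was added, plates held 15 min at room temperature, and luminescence read for 15 sec.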
A number is an active result; - = inactive; ? = inconclusive; . = no result given; [ ] = dose if it differs, or a comment. Rows were chosen to be rich in hits. Some 15% of all compounds tested hit in one or more screens of this group. Unless noted, calls come from the whole dose curve; as a rule, active = well fitted curve in the direction sought with a large enough effect; inconclusive = small, poorly fitted or top-dose-only effect, or another doubt; inactive = no such curve, though single readings can be large; an effect the other way counts as inactive or inconclusive.

SMILES	Pf growth 96h	Sm TGR inh	HCMV inh	Pf growth 48h	SARS PLP yeast	HCV inhibitor
Cc1c(C#N)c2ccccc2n1CCOc1ccccc1F	2.9µM	-	-	1.2µM	-	-
CCOC(=O)C1=CCC(c2ccccc2)N(S(C)(=O)=O)C1 (stereo not drawn)	.	.	-	.	.	.
CC[n+]1c(/C=C/Nc2ccccc2)sc2ccccc21	-	-	-	?	-	-
COc1cccc(-c2nc(S(=O)(=O)c3ccc(Cl)cc3)c(NCc3ccccc3)o2)c1	.	-	-	.	.	.
Cc1ccc(-c2nc3cc(Cl)ccc3o2)cc1NC(=O)COc1ccc(F)cc1	.	-	-	.	.	.
Cc1cccc2c(N)c3c(nc12)N(C)CC3	-	-	?	-	-	-
Cc1ccccc1Nc1nc(N)c(C(=O)c2ccccc2Cl)s1	.	-	-69	.	.	.
CN(CC(=O)NCc1ccco1)S(=O)(=O)c1cccc2cccnc12	-	20µM	-	.	-	-
CC(=O)c1c(C)n(-c2ccccc2)c2ccc(O)cc12	.	-	-63.8	-	-	?
CCNC(=S)N(CCc1c(C)[nH]c2ccc(Cl)cc12)Cc1ccco1	?	-	?	?	-	10µM
c1ccc(Cn2ncc3c(N4CCCCC4)ncnc32)cc1	?	-	-	?	-	?
Cc1nonc1OCCN1CCN(c2ccc([N+](=O)[O-])cc2)CC1	?	-	-	?	-	?
Cc1ccc(S(=O)(=O)NCCNc2ccc([N+](=O)[O-])cc2C(F)(F)F)cc1	4.1µM	-	-	10µM	-	-
CC(=O)c1c(C)[nH]c(C(=O)Nc2nc(-c3ccc(Cl)cc3)cs2)c1C	?	-	?	?	-	?
COc1ccc(-c2cc(-c3nnc(COC(=O)CC4CC5CCC4C5)o3)c3ccccc3n2)cc1OC (stereo not drawn)	-	-	-	9.28µM	-	-
COc1cc2sc(C)nc2c2ccccc12	?	-	-	-	-	10µM
Cc1ccccc1N=C(N)Nc1ccccc1C	10.4µM	-	-	?	-	-
Cc1ccccc1OCC(O)CN(CCO)Cc1ccccc1 (stereo not drawn)	?	-	?	?	-	-
COc1ccc(-c2sc3ccccc3c2-c2ccc(O)cc2)cc1	.	.	-	.	-	?
COc1ccc(-n2c(Cc3cccn3C)nnc2SCC(=O)Nc2cccc(NC(C)=O)c2)cc1	-	-	-	-	-	-
Cc1ccc(C(=O)N2CCN(c3ccc(NC(=S)NC(=O)Cc4ccccc4)cc3)CC2)cc1	?	-	-	?	-	?
COc1ccc(-c2c(C)nn3c(N)c(C#N)cnc23)cc1OC	0.33µM	-	-	0.41µM	-	?
C[C@H]1[C@H](C)CC[C@]2(C)CC[C@]3(C)C(=CC[C@@H]4[C@@]5(C)CC[C@@H](O)[C@](C)(C(=O)O)[C@@H]5CC[C@]43C)[C@H]12	13µM	-	.	?	-	.
Cc1nc(N2CCOCC2)c2cc(-c3ccccc3)sc2n1	?	-[11.4 µM]	-	.	-	?
COc1ccc(CCNS(=O)(=O)c2ccc3c(c2)CC(C)N3C(=O)C2CCC2)cc1OC (stereo not drawn)	.	-	-	.	.	.
SMILES	Pf growth 96h	Sm TGR inh	HCMV inh	Pf growth 48h	SARS PLP yeast	HCV inhibitor
CC(=O)c1ccc(NC(=O)C(C)OC(=O)C2CCN(c3ccc(C(F)(F)F)cn3)CC2)cc1 (stereo not drawn)	-	-	-	?	-	?
Cc1ccccc1Cn1c(SCc2ccc(C(=O)NCCc3ccccc3)cc2)nc2ccncc21	.	-	-	.	.	.
Cc1c(C(=O)NCC2COc3ccccc3O2)oc2ccc(S(=O)(=O)N(C)C3CCCCC3)cc12 (stereo not drawn)	.	-	-	9.3µM	-	-
COc1cc(/C=N/N=C(N)N)ccc1OCc1ccccc1Cl	-	-	-100	2.6µM	-	14µM
CC1CCC(C(C)C)C(OC(=O)Cn2c(COc3ccccc3)[n+](C)c3ccccc32)C1 (stereo not drawn)	2.3µM	-	-100	1.7µM	-	13µM
Cc1cc(S(=O)(=O)N2CCOCC2)ccc1OCC(=O)N1CCCC1	-	-	-	-	-	-
Cc1ccccc1NC(=O)c1ccc(F)c(S(=O)(=O)N(C)C2CCCCC2)c1	.	-	-94	.	.	.
Cc1ccc(NC(=O)CSc2nncn2C)c(C)c1	.	-	-104.9	.	.	.
COc1ccccc1N1CCN(C(=O)c2cc3cc(C)ccc3[nH]2)CC1	?	-	-	?	?	-
COc1ccc(NC(=S)/N=C(\N)Nc2nc(C)c3ccccc3n2)cc1	2.9µM	-	-	?	-	?
COc1ccc(C(=O)c2sc(Nc3ccccc3)nc2N)cc1OC	?	?	-92	?	-	-
CC1(C)C(c2ccccc2)=NC(c2ccc(F)cc2)N1O (stereo not drawn)	-	-	-	-	-	-
COc1cc(C)c(NC(=O)COc2ccc3c(c2)CCC3)cc1OC	-	-	-	-	-	?
CCOC(=O)C1(Cc2cccc(OC)c2)CCN(C/C=C/c2ccc(OC)cc2)CC1	-	-	?	?	-	8.91µM
Cc1ccc(NC(=O)C2(N(C(=O)Cn3nnnc3N)c3ccc(C)cc3)CCCCC2)cc1	13µM	-	-	-	-	-
O=C1CC(C(=O)Nc2ccc(F)cc2)n2cnnc2N1 (stereo not drawn)	-	-	-71	-[5.75 µM]	-	?
O=S(=O)(Cc1cc(Sc2ccc(Cl)cc2)nc(-c2ccccc2)n1)c1ccccc1	?	-	-	.	-	-
O=C(c1cc2cc(Cl)ccc2[nH]1)N1CCCCC1	-	-	-	-	-	-
CC(=O)c1cccc(NC(=O)CSc2ccc(-c3ccc4c(c3)OCO4)nn2)c1	-	-	-	-	-	11.2µM
COc1cc(CNCCc2c[nH]c3ccccc23)cc(Cl)c1OCC(N)=O	-	-	-	?	-	?
CC(C)[C@H](NC(=O)N1c2ccccc2NC(=O)[C@@H]1C(C)C)C(=O)N1CCC[C@H]1C(=O)O	-	-	-	-	?	-
OC1CCC(Nc2ncnc3sccc23)CC1 (stereo not drawn)	-	-	-	-	-	-
Cn1c(=O)c2ncn(CC(=O)N/N=C/c3ccco3)c2n(C)c1=O	5.86µM	-	-	-	-	-
CCOc1ccc(NC(=O)Cn2c(=O)cc(C)c3c(C)nn(-c4cccc(Cl)c4C)c32)cc1	.	-	-	.	.	.
CC(Cl)C(=O)NC(=O)NC12CC3CC(CC(C3)C1)C2 (stereo not drawn)	13µM	-	-	?	-	-
